Reference: PubChem BioAssay AID1272365 (Small Molecule Screening Facility, UW Madison, 2018)
“And” between values parts separate entries of the source, which are not always exact repeats. Equal entries are not always repeated. Hit rate of the full screen: of about 430,000 compounds, about 2,600 (0.6%) were called active. This is one part of a sample in which actives are shown more often than they occur. Unmarked numbers belong to inactive results. Rule as the data show it: active = inhibition mostly above about 37% (no sharp cut-off); inactive = mostly below about 20%.

Tested on: PriA–SSB C-terminal tail interaction (Klebsiella pneumoniae)
Test: blocks PriA binding to SSB C-terminal tail, primary screen, biochemical, AlphaScreen (AID 1272365);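 also: plate controls were negative control peptide for no effect and reference peptide for full effect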
Details: AlphaScreen SSBct-PriA binding, biotinylated peptide; at 33 µM, active compounds read high

SMILES | inhibition
CCSc1ccccc1C(=O)N1CCN(C(=O)C2CC2c2ccccc2)CC1 (configuration not stated) | -7%
NC(=NOC(=O)c1ccc(=O)n(Cc2ccccc2)c1)c1ccccn1 | 3.95%
Cc1cc(OC2CN(C(=O)C(C)(C)Oc3ccc(Cl)cc3)C2)cc(=O)n1C | -5%
O=C(C[C@H]1C/C=C/CCCC(=O)OC[C@H]2CCCN2C1=O)NCCO | -5.28%
O=C(NCC#CCOc1ccc2c(c1)OCO2)Nc1ccccc1C(F)(F)F | -21%
COc1ccc(-c2nc3n(c2Br)CCC3)cc1 | 18.6%
COc1ccc(NC(=O)Nc2ccc(N3CCOCC3)cc2)cc1 | -16%
CN(C)C(CNC(=O)Nc1ccc2c(c1)OCO2)c1ccsc1 (configuration not stated) | -7%
COc1cc(/C=C2\Oc3cc(OCC(=O)O)ccc3C2=O)cc(OC)c1OC | -2%
CC1Nc2ncnn2C(c2ccccc2)C1C(=O)Nc1ccccc1 (configuration not stated) | -3%
Cc1oc2cc(OCC(=O)c3ccc(F)cc3)ccc2c(=O)c1-c1ccccc1 | 7%
CC(=O)c1ccc(S(=O)(=O)N2CC(S(=O)(=O)c3ccc(Cl)cc3)C2)cc1 | -15%
COc1ccc(NC(=O)COC(=O)Cn2c(C)nc3ccccc32)cc1OC | -8.33%
O=C(NCCc1ccccc1)c1csc(Nc2ccccc2)n1 | 7%
CN(C)c1nn(CC(=O)NCc2ccc3c(c2)OCO3)cc1-c1ccc(Cl)cc1 | 1%
O=C(CSc1ccccc1)Nc1nc(-c2ccccn2)cs1 | -20%
O=C(NCCCn1ncccc1=O)c1cccc(C(F)(F)F)c1 | -10%
CS(=O)(=O)Nc1c(Cl)c(Cl)c(Cl)c(Cl)c1Cl | 3%
COC(=O)c1ccc2c(=O)n(CCCC(=O)NCc3cccs3)c(=S)[nH]c2c1 | -3%
CC(C)CS(=O)(=O)C1CN(C(=O)c2ccc3nsnc3c2)C1 | -14%
CSc1ccc(NC(=O)c2ccccc2F)nn1 | 2%

SMILES | inhibition
CC(C)Sc1nc(N2CCCC2)c2cnn(CCNC(=O)c3cccs3)c2n1 | -8%
CCSc1ccccc1C(=O)N1CCN(c2ncnc3c2nnn3C)CC1 | -12%
Cc1cc(S(=O)(=O)N2CCOC23CCN(C(=O)c2cc(=O)c4ccccc4o2)CC3)ccc1F | -9%
CCOc1ccc(C(=O)NCCNC(=O)c2ccc(NC(C)=O)cc2)cc1OCC | -15%
COc1ccc(-c2ccc(CCC(=O)O)n2NC(=O)c2ccc(C(C)(C)C)cc2)cc1 | -5.78%
CC(C)(CC(=O)NCc1ccc(F)cc1)CC1=NS(=O)(=O)c2ccccc2N1 | -14%
Cc1cc(-c2csc(Nc3ccccn3)n2)c(C)o1 | 2%
CC(NC(=O)c1ccco1)C(=O)Nc1nc(-c2ccccn2)cs1 (configuration not stated) | 74.4% (active)
COc1ccc(OC)c2sc(N(CCCN3CCOCC3)C(=O)c3cc(C)no3)nc12 | 3%
C=CCn1c(SCC(=O)N2CCOCC2)nc2scc(-c3ccccc3Cl)c2c1=O | -1%
O=C(Nc1nc2ccccc2s1)C(=O)NC1CC1 | 3%
O=S(=O)(c1ccccc1F)N1CCN(c2cnnc(N3CCCC3)c2)CC1 | 0%
CC(C)NC(=O)c1ccc(Sc2ccccc2)c([N+](=O)[O-])c1 | -10.4%
CC1CCCC(C)N1N=Cc1ccc([N+](=O)[O-])cc1 (configuration not stated) | 46.8% (active)
COCCOCc1ccc(O)c2ncccc12 | 114% (active)
O=C(NCC(c1ccco1)N1CCc2ccccc21)C(=O)Nc1ccccc1[N+](=O)[O-] (configuration not stated) | 42% (active)
Cc1cc(=O)n(CC(=O)Nc2ccc(C(F)(F)F)cc2)c(-c2ccncc2)n1 | -28%
O=S(=O)(CCc1ccccc1)NCC(O)c1ccoc1 (configuration not stated) | -25%
Cn1nc2cc(Br)ccc2c1C(=O)N1CCc2ncncc2C1 | 1%
CCOc1cc(/C=C2/N=C(c3ccc(C(C)(C)C)cc3)OC2=O)cc(Cl)c1OS(C)(=O)=O | 62.1% (active)
Brc1c(-c2ccccc2)nc2n1CCC2 | 57% (active)

SMILES | inhibition
CC(C)C1Nc2ccccc2C(=O)N1CC(=O)Nc1nc(-c2ccccn2)cs1 (configuration not stated) | 94.5% (active)
COc1cc2nc(N(CCN(C)C)C(=O)c3ccc(S(=O)(=O)N(C)Cc4ccccc4)cc3)sc2cc1OC | 24%
Cc1cc(C)n(-c2nc(O)cc(=O)[nH]2)n1 | 5.59%
COc1ccc(C=Nc2cccc3ncccc23)cc1 | 86.5% (active)
O=C(Cn1c(C2CC2)nc2c(cnn2-c2ccccc2)c1=O)Nc1cccc(Cl)c1 | 2%
CCc1ccccc1NC(=O)Nc1ccc(Nc2cc(-n3cccn3)ncn2)cc1 | -23%
O=C(O)c1cc(Br)cs1 | -5%
O=C(NCCn1nc(C(F)(F)F)c2c1CCCC2)c1c(F)cccc1Cl | -4%
CCCN1CCCc2cc(CCNC(=O)Cc3ccc(OC)cc3)ccc21 | 57.9%
Cc1ccc(Nc2cc(C)nc3c(C)ccc([N+](=O)[O-])c23)cc1 | 106% (active)
Oc1ccc(CN2CCCCCC2)c2cccnc12 | 124% (active)
Cc1cc(NC(=O)C(C)(C)CCl)n(-c2ncnc3c2cnn3-c2cccc(C)c2C)n1 | 11%
COc1c2ccc(C(=O)NCC3CCCN3c3nc4ccccc4o3)cc2nn1C (configuration not stated) | -11%
Cc1cc(SCC(=O)N2CCCc3ccccc32)n2ncc(-c3ccccc3)c2n1 | -7%
CC1CN(S(=O)(=O)c2ccc(C(=O)N(CCN(C)C)c3nc4cc5c(cc4s3)OCCO5)cc2)CC(C)O1 (configuration not stated) | 15%
O=C(NN=Cc1cc(Cl)cc([N+](=O)[O-])c1O)c1cccc(S(=O)(=O)N2CCOCC2)c1 | 41.7% (active)
CN1CCCc2cc(CCNC(=O)c3ccc(Br)cc3)ccc21 | 18% and -16%
COc1ccc(Br)c(C(=O)NCCCc2cnoc2)c1 | 4%
Cc1nc2oc(-c3ccccc3)nc2cc1NC(=O)c1cc(=O)c2ccccc2o1 | -8%
Cc1cnc(-c2ccccn2)nc1N | 151% (active)
